About 2,200 (0.71%) of roughly 310,000 compounds showed an effect of 50% or more. The effect is printed as a negative number. Shown is part of a subset that was picked to be rich in strong results.
Target: human ether-à-go-go-related gene (hERG) potassium channel (human, UniProt Q12809)
Test: primary screen, population patch clamp on CHO cells stably expressing hERG; higher = less effect of the substance

Chain of human ether-à-go-go-related gene (hERG) potassium channel (Q12809 whole entry, looked up): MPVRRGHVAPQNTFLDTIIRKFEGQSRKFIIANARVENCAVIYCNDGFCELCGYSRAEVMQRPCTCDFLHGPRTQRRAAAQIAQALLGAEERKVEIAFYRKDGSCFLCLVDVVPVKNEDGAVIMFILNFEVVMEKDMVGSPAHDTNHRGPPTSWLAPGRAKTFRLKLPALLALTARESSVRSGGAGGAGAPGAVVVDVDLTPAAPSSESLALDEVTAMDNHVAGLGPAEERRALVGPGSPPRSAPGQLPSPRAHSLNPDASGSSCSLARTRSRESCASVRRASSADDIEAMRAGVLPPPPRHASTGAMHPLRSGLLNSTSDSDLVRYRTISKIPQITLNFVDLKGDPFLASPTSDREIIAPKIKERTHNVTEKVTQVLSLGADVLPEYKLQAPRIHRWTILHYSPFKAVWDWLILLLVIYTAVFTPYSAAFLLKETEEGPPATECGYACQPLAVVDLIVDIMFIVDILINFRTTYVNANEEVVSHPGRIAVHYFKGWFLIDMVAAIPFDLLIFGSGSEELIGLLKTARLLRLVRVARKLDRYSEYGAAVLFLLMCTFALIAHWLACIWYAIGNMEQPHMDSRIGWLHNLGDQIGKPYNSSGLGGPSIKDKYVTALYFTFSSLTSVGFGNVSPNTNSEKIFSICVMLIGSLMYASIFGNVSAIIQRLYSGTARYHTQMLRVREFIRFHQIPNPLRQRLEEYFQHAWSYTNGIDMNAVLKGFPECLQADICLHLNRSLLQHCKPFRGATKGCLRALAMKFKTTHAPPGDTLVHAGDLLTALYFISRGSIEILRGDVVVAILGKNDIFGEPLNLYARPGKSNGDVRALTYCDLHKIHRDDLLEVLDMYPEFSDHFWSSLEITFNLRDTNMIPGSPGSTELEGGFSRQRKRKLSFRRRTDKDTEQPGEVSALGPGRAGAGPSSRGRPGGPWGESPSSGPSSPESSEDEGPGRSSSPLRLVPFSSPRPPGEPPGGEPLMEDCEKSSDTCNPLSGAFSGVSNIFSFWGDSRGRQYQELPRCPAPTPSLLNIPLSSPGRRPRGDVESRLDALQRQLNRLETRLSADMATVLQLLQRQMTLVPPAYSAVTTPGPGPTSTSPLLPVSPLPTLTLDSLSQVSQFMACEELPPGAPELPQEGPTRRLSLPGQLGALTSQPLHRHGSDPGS

| SMILES | hERG current change (%, negative = inhibition) at 1uM [%] |
| --- | --- |
| O=C(N/N=C/c1cc(Br)c(O)c(Br)c1)c1cccnc1 | 18.5 |
| CSc1ccc(/C=c2\s/c(=C\C(=O)C(C)(C)C)n(CC(=O)NCCC3=CCCCC3)c2=O)cc1 | -3.41 |
| CC(C)CCC(CCN1CCCC1)c1ccc2c(c1)OCO2.O=C(O)C(=O)O (stereo not drawn) | -83.3 |
| CCN(C(=O)CSc1nc2ccccc2c(=O)n1Cc1ccc(C)cc1)C1CCS(=O)(=O)C1 (stereo not drawn) | -71.4 |
| COC(=O)Nc1c(C(=O)OC)cc(OC)c(OC)c1OC | 6.05 |
| CN(C)CCCNC(=O)/C(=C\c1ccc(-c2cccc([N+](=O)[O-])c2)o1)NC(=O)c1ccccc1 | -77.9 |
| CCCN(CCC)C(=O)Nc1cc(Cl)ccc1OC | 14.4 |
| COc1ccc2c(c1OC)C(=O)OC2C1c2c(cc3c(c2OC)OCO3)CCN1C.Cl (stereo not drawn) | 9.06 |
| O=C(NCC1CCN(C(=O)c2cccc([N+](=O)[O-])c2)CC1)c1cccc([N+](=O)[O-])c1 | -5.98 |
| O=C(c1ccc([N+](=O)[O-])cc1)N1CCN(Cc2ccccc2)CC1 | -28.7 |
| COc1ccc(N2C(=O)C3CCCN3C2c2ccc(F)cc2)cc1Cl (stereo not drawn) | 8.28 |
| CCOc1ccc(C(=O)C[n+]2ccc(C(=O)NCc3ccccc3)cc2)cc1.[Br-] | 4.11 |
| Clc1ccc(CN2CCC(Cc3ccccc3)CC2)cc1 | 12.3 |
| COc1cccc(C(=O)NC2CC3CCCC(C2)N3S(=O)(=O)c2ccccc2)c1 (stereo not drawn) | -8.93 |
| O=C(OCC(=O)N1CCCC1)c1c(Cl)ccc(Cl)c1Cl | 9.45 |
| Nc1c(-c2ccccc2)nc(Cl)nc1-c1ccccc1 | 13.2 |
| CSc1ccc(CN2CCN(C(=O)c3ccncc3)CC2)cc1 | -0.743 |
| CC1CCC(NC(=O)CN2CCCN(Cc3ccc(F)cc3Cl)C2=O)CC1 (stereo not drawn) | 8.34 |
| c1ccc(-c2nnc3sc(-c4cc5ccccc5o4)nn23)cc1 | 14.4 |
| Cn1c(SCC(=O)Nc2cccc(F)c2)nnc1-c1cccnc1 | -6.1 |
| N=c1c2c(-c3ccccc3)c(-c3ccccc3)n(Cc3ccco3)c2ncn1CCCO | -34.5 |

| SMILES | hERG current change (%, negative = inhibition) at 1uM [%] |
| --- | --- |
| COc1ccc(C(=O)N2CCN(Cc3ccccn3)CC2)cc1.O=C(O)C(=O)O | 3.65 |
| Cn1cnnc1SCc1ccccc1Br | 12.6 |
| Cc1ccc(NC(=S)N(CCC(C)C)C(C)c2ccncc2)c(Cl)c1 (stereo not drawn) | 10.9 |
| COc1ccccc1/C=C/C=N/NC(=O)c1cccs1 | 16.1 |
| CCOC(=O)c1sc2nc(C)nc(NCc3ccccc3)c2c1C | 16.7 |
| COc1ccc2[nH]c(C(=O)O)c(CCNC(=O)/C=C/c3ccc(O)c(OC)c3)c2c1 | 13.1 |
| CCN1CCCC1CN(Cc1cc2ccc(C)cc2[nH]c1=O)C(=S)Nc1ccc(F)cc1 (stereo not drawn) | -70.6 |
| COc1cccc(C(=O)Nc2cccc(-c3nc4ncccc4o3)c2C)c1 | 12.6 |
| COc1ccc(N2CCN(C(=O)Cn3cnc4c(cnn4-c4ccccc4)c3=O)CC2)cc1 | 5.22 |
| Cc1cc(C)c(S(=O)(=O)N2CCOC2CNC(=O)C(=O)NCCCN2CCCC2=O)c(C)c1 (stereo not drawn) | 7.05 |
| Cn1c([O-])c(Cc2cccc(Cl)c2Cl)c(=O)n(C)c1=O.[NH4+] | 17.5 |
| COc1ccc(-c2cc(C(=O)N3CCN(C(=O)c4ccco4)CC3)[nH]n2)cc1 | -12.7 |
| Cn1cc(CN2CCC(n3nccc3NC(=O)c3ccccc3Cl)CC2)cn1 | -4.32 |
| Cc1ccc(-c2nc3ccccc3[nH]2)cc1NC(=S)NC(=O)c1ccccc1Br | 8.3 |
| CCOC(=O)C1(CCOc2ccccc2)CCN(Cc2ccc3nonc3c2)CC1 | 0.31 |
| c1ccc(-n2nnnc2-n2ccnc2)cc1 | 2.97 |
| COc1ccccc1CNC(=O)C(CCSC)NS(=O)(=O)c1ccc2c(c1)oc(=O)n2C (stereo not drawn) | 15.7 |
| Cc1ccc(C(=O)N/C(=C/c2cccs2)C(=O)N2CCCCCC2)cc1 | -13.9 |
| CC1CN(CC(O)COc2ccc(C#N)cc2)CCN1CC(O)COc1ccc(C#N)cc1 (stereo not drawn) | -86.2 |
| C=CCn1c(SCC(=O)N2CCCC2=O)nc2sc(CC)cc2c1=O | -20 |
| COc1cccc(NC(=O)Nc2nnc(CC(=O)Nc3ccccc3)s2)c1 | 6.56 |

| SMILES | hERG current change (%, negative = inhibition) at 1uM [%] |
| --- | --- |
| N=c1c(C(=O)NCC2CCCO2)cc2c(=O)n3ccccc3nc2n1C1CCCCC1 (stereo not drawn) | -79.2 |
| CC1(C)CC(=O)c2cc(OCC(=O)NCCN3CCOCC3)ccc2O1 | 16.6 |
| COc1ccc(/C=C2\SC(=S)N(N3CCOCC3)C2=O)c(OC)c1 | 10.2 |
| CCOC(=O)c1cc2c(=O)n3ccccc3nc2n(CC2CCCO2)c1=NC(C)=O (stereo not drawn) | 16.6 |
| O=C(CSc1nnc(CNC(=O)c2ccccc2F)o1)Nc1cccc(C(F)(F)F)c1 | 16 |
| Cc1cccc(-n2nc([N+](=O)[O-])c(=NC3CCN(Cc4ccccc4)CC3)n2O)c1 | -55.4 |
| CC1(C)Cc2c(cnn2-c2ccccc2)C(NC(=O)c2ccoc2)C1 (stereo not drawn) | -91.7 |
| CC1CCC(C(C)C)C(OC(=O)Cn2c(-c3ccccc3)[n+](C)c3ccccc32)C1.[Cl-] (stereo not drawn) | -42.1 |
| CCOC(=O)O[C@]1(C(=O)COC(=O)CC)CC[C@H]2[C@@H]3CCC4=CC(=O)C=C[C@]4(C)[C@H]3[C@@H](O)C[C@@]21C | 8.4 |
| CCCn1ncc(CN2CCC(C(=O)Nc3cccc(-c4cccc(F)c4)c3)CC2)c1C | -60.6 |
| CCOc1ccc(C(=O)N2CCN(CCc3ccccc3)CC2)cc1OCC | -77.5 |
| COc1cc2c(cc1OC)C1(Nc3c-2c(Cc2ccccc2)nn3-c2ccccc2)C(=O)Nc2ccccc21 (stereo not drawn) | 12.4 |
| C=CCNC(=O)c1ccccc1NC(=O)C1CCN(S(=O)(=O)c2ccc(SC)cc2)CC1 | -56.8 |
| Cc1nn(C)c(C(=O)N2CCc3ccccc32)c1Br | 4.79 |
| Cc1cn(COC/C=C/c2ccccc2)c(=O)[nH]c1=O | 7.16 |
| COc1ccc(CCn2c(=N)c(C(=O)NCC3CCCO3)cc3c(=O)n4cccc(C)c4nc32)cc1OC (stereo not drawn) | -87.1 |
| Cc1ccc(S(=O)(=O)N(C)C)cc1NC(=O)COC(=O)C1CCCC1 | -0.454 |
| Cc1ccc2nc(N3CCN(C(=O)c4ccc(F)cc4)CC3)c(C#N)cc2c1 | -56.8 |
| O=C(NCCCN1CCCC1=O)c1cccc(NS(=O)(=O)c2ccccc2)c1 | 13.4 |
| COc1ccc(C(=O)NC2CC2)cc1OC1CCN(Cc2ccc(F)c(F)c2)CC1 | -70.2 |
| Cc1cccc(CN2CCN(Cc3ccc(-n4cccn4)cc3)CC2CCO)n1 (stereo not drawn) | -1.6 |

| SMILES | hERG current change (%, negative = inhibition) at 1uM [%] |
| --- | --- |
| CN(CC(=O)NCc1ccc(F)cc1)Cc1ccc(Br)cc1 | 2.94 |
| Cl.ClCCN1C2=NCCCN2c2ccccc21 | -1.36 |
| N#Cc1cccc(NC(=O)c2ccc(S(=O)(=O)N3CCOCC3)cc2)c1 | 0.709 |
| COc1cccc(CC2(CO)CCCN(Cc3cn[nH]c3-c3ccccc3)C2)c1 (stereo not drawn) | -6.05 |
| CCOC(=O)c1c(C)[nH]c(C(=O)O)c1C | 11.5 |
| O=C(CSc1ncn(-c2ccccc2)n1)N1CCc2ccccc21 | 1.39 |
| COc1ccc(S(=O)(=O)N(CC(=O)NCc2cccnc2)Cc2ccccc2)cc1 | -51.2 |
| CS(=O)(=O)Nc1ccc(C(=O)N2CCN(c3ccccc3)CC2)cc1 | -31.4 |
| COc1ccc(OC)c(CN2CCN(CC(=O)Nc3ccccc3C(=O)NC3CC3)CC2)c1 | -87.6 |
| CCOc1ccc2nc(NCCO)[nH]c2c1 | 10.9 |
| CCOc1ccccc1N1CCN(CC(=O)Nc2ccccc2C(=O)NC2CC2)CC1 | -23.5 |
| Cc1cc(N/N=C/c2ccco2)c2ccccc2n1 | 10.7 |
| CCc1ccccc1OCCCCN1CCCC1.O=C(O)C(=O)O | -2.73 |
| N=c1c(S(=O)(=O)c2ccccc2)cc2c(=O)n3ccccc3nc2n1Cc1cccnc1 | 6.5 |
| COc1ccccc1N1CCN(CCN(C(=O)c2ccc(F)cc2)c2ccccn2)CC1.Cl | -57.8 |
| COc1cc(/C=C/C(=O)OCC(=O)N2CCCc3ccccc32)ccc1OCC#N | 14.6 |
| CC(C)/C(=N/Nc1ccccc1[N+](=O)[O-])c1ccccc1 | 22.6 |
| CCN(CC)CCNc1ncnc2c1[nH]c1ccc(OC)cc12 | -42.6 |
| COCCN(C(=O)CSc1nc2ccccc2c(=O)n1CCOC)c1c(N)n(Cc2ccccc2)c(=O)[nH]c1=O | 12.6 |
| C=CC[n+]1c(/C=C2\C=Cc3cc(C)ccc3N2CC)ccc2ccccc21.[Br-] | -92.1 |
| O=[N+]([O-])c1ccc2c(c1)OCCOCCOCCOCCOCCOCCO2 | -32.5 |

From paper PMC4336329 (PLoS ONE, 2015)
